From PubChem BioAssay AID1159580 (chemical genetic matrix, 2015)
About 2,000 (36%) of roughly 5,500 compounds were called active. Another 18% or so got no clear call; they are omitted. Cut-off read from the data, not from the text of the source: active = normalized growth mostly below about 0.91 (no sharp cut-off); inconclusive = no clear call, values can overlap the other calls; inactive = mostly above about 0.92. The list shows a part of the results.

Experiment: chemical genetic growth profiling, strain panel (AID 1159580);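 note: tested at 20 µM; growth read once vehicle control cultures reached saturation at 30 °C; 1 = growth at the plate median or of vehicle wells; lower values mean less growth of the strain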
Details: growth OD

Measured: normalized growth

Nc1ccc(S(=O)(=O)NC(=O)c2ccccc2)cc1
inactive: S. cerevisiae deletion strains, locus YJR066W, strain TOR1, stronger effect = lower value 0.932 | S. cerevisiae deletion strains, locus YJR075W, strain HOC1, stronger effect = lower value 1.02 | S. cerevisiae deletion strains, locus YKL009W, strain mrt4, stronger effect = lower value 1.02 | S. cerevisiae deletion strains, locus YKL068W, stronger effect = lower value 1.01 | S. cerevisiae deletion strains, locus YKL085W, strain MDH1 (second series), stronger effect = lower value 1 | S. cerevisiae deletion strains, locus YKL085W, strain MDH1, stronger effect = lower value 1 | S. cerevisiae deletion strains, locus YKL160W, strain elf1, stronger effect = lower value 1.01 | S. cerevisiae deletion strains, locus YKL190W, strain CNB1, stronger effect = lower value 1.01 | S. cerevisiae deletion strains, locus YKR001C, strain vps1, stronger effect = lower value 1.03 | S. cerevisiae deletion strains, locus YKR026C, strain gcn3, stronger effect = lower value 0.969 | S. cerevisiae deletion strains, locus YKR091W, strain srl3, stronger effect = lower value 0.978 | S. cerevisiae deletion strains, locus YLL001W, strain dnm1, stronger effect = lower value 0.995 | S. cerevisiae deletion strains, locus YLL026W, stronger effect = lower value 1 | S. cerevisiae deletion strains, locus YLL041C, strain sdh2, stronger effect = lower value 0.992 | S. cerevisiae deletion strains, locus YLR027C, strain aat2, stronger effect = lower value 0.996 | S. cerevisiae deletion strains, locus YLR039C, strain RIC1, stronger effect = lower value 0.834 | S. cerevisiae deletion strains, locus YLR058C, strain SHM2, stronger effect = lower value 1.01 | S. cerevisiae deletion strains, locus YLR102C, strain apc9, stronger effect = lower value 1.01 | S. cerevisiae deletion strains, locus YLR113W, strain HOG1, stronger effect = lower value 0.968 | S. cerevisiae deletion strains, locus YLR221C, strain rsa3, stronger effect = lower value 0.976 | S. cerevisiae deletion strains, locus YLR258W, strain gsy2, stronger effect = lower value 0.987 | S. cerevisiae deletion strains, locus YLR262C, strain YPT6 (second series), stronger effect = lower value 0.979 | S. cerevisiae deletion strains, locus YLR262C, strain YPT6, stronger effect = lower value 1.01 | S. cerevisiae deletion strains, locus YLR268W, strain sec22, stronger effect = lower value 1.04 | S. cerevisiae deletion strains, locus YLR320W, strain mms22, stronger effect = lower value 0.985 | S. cerevisiae deletion strains, locus YLR330W, strain CHS5, stronger effect = lower value 1.01 | S. cerevisiae deletion strains, locus YLR342W, strain FKS1 (second series), stronger effect = lower value 1.02 | S. cerevisiae deletion strains, locus YLR342W, strain FKS1, stronger effect = lower value 0.998 | S. cerevisiae deletion strains, locus YLR357W, strain rsc2, stronger effect = lower value 0.977 | S. cerevisiae deletion strains, locus YLR370C, strain arc18, stronger effect = lower value 0.991 | S. cerevisiae deletion strains, locus YLR371W, strain rom2, stronger effect = lower value 1.02 | S. cerevisiae deletion strains, locus YLR384C, strain iki3, stronger effect = lower value 0.998 | S. cerevisiae deletion strains, locus YLR418C, strain cdc73, stronger effect = lower value 1.02 | S. cerevisiae deletion strains, locus YML016C, strain PPZ1, stronger effect = lower value 1.04 | S. cerevisiae deletion strains, locus YML032C, strain rad52, stronger effect = lower value 1.03 | S. cerevisiae deletion strains, locus YML120C, strain ndi1, stronger effect = lower value 0.972 | S. cerevisiae deletion strains, locus YML124C, strain tub3, stronger effect = lower value 1.01 | S. cerevisiae deletion strains, locus YMR058W, strain fet3, stronger effect = lower value 0.981 | S. cerevisiae deletion strains, locus YMR078C, strain ctf18, stronger effect = lower value 1.01 | S. cerevisiae deletion strains, locus YMR125W, strain sto1, stronger effect = lower value 0.977 | S. cerevisiae deletion strains, locus YMR129W, stronger effect = lower value 0.989 | S. cerevisiae deletion strains, locus YMR205C, strain PFK2, stronger effect = lower value 1 | S. cerevisiae deletion strains, locus YMR223W, strain ubp8, stronger effect = lower value 1.01 | S. cerevisiae deletion strains, locus YMR231W, strain pep5, stronger effect = lower value 0.981 | S. cerevisiae deletion strains, locus YMR263W, strain SAP30, stronger effect = lower value 1.01 | S. cerevisiae deletion strains, locus YMR307W, strain GAS1, stronger effect = lower value 0.878 | S. cerevisiae deletion strains, locus YNL067W, strain RPL9B, stronger effect = lower value 1.01 | S. cerevisiae deletion strains, locus YNL071W, strain lat1, stronger effect = lower value 0.977 | S. cerevisiae deletion strains, locus YNL183C, strain NPR1, stronger effect = lower value 0.95 | S. cerevisiae deletion strains, locus YNL209W, strain ssb2, stronger effect = lower value 0.971 | S. cerevisiae deletion strains, locus YNL233W, strain BNI4, stronger effect = lower value 1.01 | S. cerevisiae deletion strains, locus YNL248C, strain rpa49, stronger effect = lower value 1 | S. cerevisiae deletion strains, locus YNL250W, strain rad50, stronger effect = lower value 1 | S. cerevisiae deletion strains, locus YNL271C, strain bni1, stronger effect = lower value 1.01 | S. cerevisiae deletion strains, locus YNL298W, strain CLA4, stronger effect = lower value 1.02 | S. cerevisiae deletion strains, locus YNL307C, strain MCK1, stronger effect = lower value 1.03 | S. cerevisiae deletion strains, locus YNL322C, strain KRE1 (second series), stronger effect = lower value 0.964 | S. cerevisiae deletion strains, locus YNR049C, strain mso1, stronger effect = lower value 0.981 | S. cerevisiae deletion strains, locus YNR052C, strain pop2, stronger effect = lower value 1.01 | S. cerevisiae deletion strains, locus YOL006C, strain TOP1, stronger effect = lower value 1 | S. cerevisiae deletion strains, locus YOL012C, strain htz1 1.35 | S. cerevisiae deletion strains, locus YOL147C, strain pex11, stronger effect = lower value 1.02 | S. cerevisiae deletion strains, locus YOR001W, strain rrp6, stronger effect = lower value 0.954 | S. cerevisiae deletion strains, locus YOR061W, strain CKA2, stronger effect = lower value 1 | S. cerevisiae deletion strains, locus YOR069W, strain VPS5, stronger effect = lower value 1.01 | S. cerevisiae deletion strains, locus YOR070C, strain gyp1, stronger effect = lower value 0.996 | S. cerevisiae deletion strains, locus YOR080W, strain dia2, stronger effect = lower value 0.981 | S. cerevisiae deletion strains, locus YOR083W, strain WHI5, stronger effect = lower value 0.966 | S. cerevisiae deletion strains, locus YOR106W, strain vam3, stronger effect = lower value 0.999 | S. cerevisiae deletion strains, locus YOR136W, strain idh2, stronger effect = lower value 1.01 | S. cerevisiae deletion strains, locus YOR144C, strain elg1, stronger effect = lower value 1.01 | S. cerevisiae deletion strains, locus YOR184W, strain ser1, stronger effect = lower value 1.03 | S. cerevisiae deletion strains, locus YOR231W, strain MKK1, stronger effect = lower value 0.996 | S. cerevisiae deletion strains, locus YOR265W, strain rbl2, stronger effect = lower value 0.997 | S. cerevisiae deletion strains, locus YOR270C, strain vph1, stronger effect = lower value 0.96 | S. cerevisiae deletion strains, locus YOR290C, strain snf2, stronger effect = lower value 0.993 | S. cerevisiae deletion strains, locus YOR316C, strain cot1, stronger effect = lower value 1 | S. cerevisiae deletion strains, locus YPL051W, strain arl3, stronger effect = lower value 1.01 | S. cerevisiae deletion strains, locus YPL078C, strain atp4, stronger effect = lower value 1.04 | S. cerevisiae deletion strains, locus YPL106C, strain sse1, stronger effect = lower value 0.976 | S. cerevisiae deletion strains, locus YPL240C, strain hsp82, stronger effect = lower value 0.983 | S. cerevisiae deletion strains, locus YPL256C, strain CLN2, stronger effect = lower value 0.984 | S. cerevisiae deletion strains, locus YPR119W, strain clb2, stronger effect = lower value 1.02 | S. cerevisiae deletion strains, locus YPR141C, strain kar3, stronger effect = lower value 1.02 | S. cerevisiae deletion strains, locus YPR163C, strain tif3, stronger effect = lower value 1.02 | S. cerevisiae deletion strains, locus YPR167C, strain met16, stronger effect = lower value 1.01 | S. cerevisiae deletion strains, strain wtn01, stronger effect = lower value 1.01 | S. cerevisiae strains, strain wild type, stronger effect = lower value 1.01
